Test results from PubChem BioAssay AID2288 (National Center for Advancing Translational Sciences (NCATS), 2010).
In all, about 340,000 compounds went through this assay and fewer than 10 were called active. Roughly 2% stayed inconclusive and do not appear here. Calls follow the shape of the dose curve; as a rule, active = well fitted curve in the direction sought with a large enough effect; inconclusive = small, poorly fitted or top-dose-only effect, or another doubt; inactive = no such curve, though single readings can be large or run the other way. The list is a sample of the results.

Test: qHTS Assay for Modulators of miRNAs and/orActivators of miR-21;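 also: miR-21 action dims this reporter so a rising signal means less miR-21 action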
Details: HeLa miR-21 FLuc reporter, luciferase, 48 h; series mostly up to 38.3 µM
Excerpt: MLSCN Grant: 1 R21 NS059478-01 Assay Provider: Qihong Huang, The Wistar Institute NCGC Assay Overview: MicroRNAs (miRNAs) are endogenously encoded small (~20-25 nucleotides), nonprotein-coding RNAs that are involved in post-transcriptional repression of target messenger RNAs (mRNAs) (Le and Hannon, 2004). Estimated to be involved in the regulation of 30% of all protein-coding mRNAs (Filipowicz et al., 2008), miRNAs play a significant role in many biological processes including cellular differentiation and tissue development (Ghildiyal and Zamore, 2009).
NCGC Assay Protocol Summary: Reagents: HeLa cells stably expressing firefly luciferase (FLuc) under the control of a CMV promoter (upstream) and a miR-21 binding sequence directly downstream of the gene. These cells endogenously express miR-21. Control compounds used were compound C3 (provided by collaborator), N6-phenyladenosine (MP Biomedicals, 0215379625), and DMSO. Assay Summary: 6uL of HeLa miR-21-FLuc cells in assay buffer (DMEM, Invitrogen #21063-029; 10% FBS, HyClone #SH30071.03) were dispensed at 2000cells/well (3.3 x 10^5 cells/mL) into Greiner solid-white TC-treated 1536-well plates using a Multidrop Combi (Thermo Fisher Scientific). Plates were incubated for one hour at 37 degree Celsius, 95% humidity, 5% CO2. These assay plates were then treated with 23nL of compound or DMSO using a Kalypsys pin tool, which allows for delivery of a 24-point titration of each compound to the assay plate, with a final compound concentration ranging from approximately 40uM to 5pM. Assay plates were then incubated for 48 hours. After incubation, plates were allowed to come to RT for one hour prior to delivery of 3uL of 3X luciferase detection reagent. After a 15 minute incubation to allow for cell lysis, luciferase activity was measured using a ViewLux CCD imager (PerkinElmer), with an average exposure time of 2-12 seconds. Keywords: NIH Roadmap, MLPCN, MLSMR, qHTS, miR-21, microRNA, firefly luciferase, FLuc.

outcome, inactive:
CCOc1ccc(CCNC(=O)c2ccc3c(c2)sc2nc(-c4ccc(F)cc4)cn23)cc1OCC
Cc1cc(NC(=O)c2ccc(-c3ccc(Cl)cc3)o2)cc(-c2nc3ncccc3o2)c1O
O=C(CSc1oc(-c2ccco2)nc1S(=O)(=O)c1ccccc1)c1ccc(Cl)cc1
COc1cccc(CNC(=O)Cc2csc3nc(-c4ccccc4)cn23)c1
Cc1ccc(NC(=O)c2ccc(CN3CC(=O)N4CCCCC4C3=O)cc2)c(Cl)c1 (stereo unspecified)
O=C(Cn1ncn2nc(-c3cccs3)cc2c1=O)NCc1cccc(Br)c1
Cc1ccc(C)c(OCC(=O)Nc2sc3c(c2C#N)CCCC3)c1C
COc1cccc(N2CCN(S(=O)(=O)c3cc(Br)cc4c3N(C(=O)C3CC3)CC4)CC2)c1
CCNS(=O)(=O)c1cc(-c2nnc(Nc3cccc(C(F)(F)F)c3)c3ccccc23)ccc1C
Cc1nn(-c2ccc(N3CCCCC3)nn2)c(C)c1CCC(=O)NCc1ccccc1F
CCOc1ccc(N(CC)C(=O)c2cc3c(=O)oc4ccccc4c3s2)cc1
CCCN(CCC)S(=O)(=O)c1ccc(C(=O)Nc2sc3c(c2C(=O)OC)CCN(CC)C3)cc1
COC(=O)c1ccccc1NC(=O)c1cc(-c2ccccc2O)no1
COC(=O)CC1Oc2ccccc2-n2cc(-c3ccccc3)nc21 (stereo unspecified)
CCc1cc2c(cc3c(=O)n(CC(=O)N4CCN(c5cc(Cl)ccc5C)CC4)ncn32)s1
CCOC(=O)c1ccc(NC(=O)Cn2cc(S(=O)(=O)Cc3ccccc3F)c3ccccc32)cc1
CCOC(=O)c1cnc2c(C)cc(C)cc2c1Nc1ccc(N2CCOCC2)cc1
Cc1cccc(CNC(=O)c2cnc3sc(N4CCCCC4)nn3c2=O)c1
Cc1nn(-c2ccc(N3CCCCC3)nn2)c(C)c1CCC(=O)NCc1ccc(F)cc1
Cc1cccc(-n2ccnc2SCC(=O)Nc2cccc3ccccc23)c1C
CCOc1ccc(C(=O)c2cn(Cc3ccccc3OC)c3ccc(F)cc3c2=O)cc1
CCOC(=O)c1cccc(NC(=O)c2cc(CN3CCCC3)on2)c1
O=C(Nc1ccc2nc(SCCOc3ccccc3Cl)sc2c1)c1ccco1
Cc1ccc2c(=O)cc(C(=O)Nc3sc4c(c3C(=O)NCc3cccnc3)CCCC4)oc2c1
Cc1ccc(CN2C(=O)SC(Nc3ccccc3)C2=O)cc1 (stereo unspecified)
O=C(CCS(=O)(=O)c1cc(Br)cc2c1N(C(=O)C1CC1)CC2)Nc1ccc(C(F)(F)F)cc1
O=S(=O)(c1ccc(C2CCCCC2)cc1)N1CCN(c2ccc(Cl)c(Cl)c2)CC1
O=C(NCCC1=CCCCC1)c1ccc2c(c1)N(Cc1ccccc1F)C(=O)c1ccccc1S2(=O)=O
CN(C)S(=O)(=O)c1ccc(C(=O)N(Cc2cccnc2)c2nc3c(F)cc(F)cc3s2)cc1
CCNC(=O)Cn1nc(C)n2c(cc3c(OC)cccc32)c1=O
CCn1cc(C(=O)N2CCN(c3cc(C)ccc3C)CC2)c(=O)c2cc(S(=O)(=O)N(C)C3CCCCC3)ccc21
CCC(=O)N1CCc2cc(CNC(=O)Nc3ccccc3Cl)ccc21
Cc1cc(C)c(NC(=O)c2cc3sc(Cl)cc3n2C)c(C)c1
COc1ccc(C(F)(F)F)cc1NC(=O)c1sc2nc(-c3cccs3)ccc2c1N
Cc1cc2n(n1)C(c1cc(C(C)(C)C)c(O)cc1O)Nc1ccccc1-2 (stereo unspecified)
CCc1ccc(C2C(C(=O)Nc3ccccc3)=C(C)Nc3c(C(=O)Nc4ccc(C)cc4)cnn32)cc1 (stereo unspecified)
Cc1ccc(C)c(N2C(=O)N(Cc3c(F)cccc3Cl)c3ccccc3S2(=O)=O)c1
Clc1cccc(-n2ncc3c(NCCc4ccccc4)ncnc32)c1
CCOc1ccc(N2CC(C)Cn3c2nc2c3c(=O)n(Cc3c(F)cccc3Cl)c(=O)n2C)cc1 (stereo unspecified)
CCc1cc2c(cc3c(=O)n(CC(=O)N4CCN(c5cc(Cl)ccc5C)CC4)nc(CC)n32)s1
COc1ccc(-n2ccnc(NCCc3ccc(Cl)cc3)c2=O)cc1OC
O=C1CCCc2cc(S(=O)(=O)N3CCCC(C(=O)NCc4ccccc4)C3)ccc2N1 (stereo unspecified)
CCOC(=O)c1c(NC(=O)c2cc(CC)on2)sc(C(C)=O)c1C
CCOc1ccc(N(CC)C(=O)C2CCN(S(=O)(=O)c3cccc4nonc34)CC2)cc1
COc1ccccc1C1C(C(=O)N2CCCCC2)=C(C)Nc2nc3ccccc3n21 (stereo unspecified)
O=C(Nc1c(-c2ccc(F)cc2)nc2ccccn12)c1cccc(F)c1
O=C(CCn1c(=O)c2sccc2n(Cc2ccc(F)cc2)c1=O)NCc1ccc2c(c1)OCO2
COc1cc(OC)cc(-c2nc3nc(C)c(CCC(=O)Nc4ccccc4)c(C)n3n2)c1
Cc1ccccc1-c1nc2scc(CCNC(=O)C(=O)Nc3ccc(F)cc3F)n2n1
Cc1cccc2nc(-c3ccc(Cl)s3)c(Nc3ccc4c(c3)OCCO4)n12
O=C(Cn1c(=O)n(Cc2ccccc2)c(=O)c2sc3ccccc3c21)Nc1ccccc1F
COc1ccc(-c2cc(-c3ccccc3)nc3c2COc2ccc(Cl)cc2-3)cc1
Cc1ccc(S(=O)(=O)c2nc(-c3cccs3)oc2N2CCCCC2)cc1
Cc1cccc(NC(=O)Cn2cc(S(=O)(=O)Cc3ccccc3Cl)c3ccccc32)c1
O=C(NC1CC(=O)N(c2ccc(F)cc2)C1)c1cccs1 (stereo unspecified)
COc1ccc(Cl)cc1S(=O)(=O)N1CCC(c2ccncc2)CC1
CC(C)CC(NS(=O)(=O)c1ccc2c(c1)oc(=O)n2C)C(=O)NCc1ccccc1Cl (stereo unspecified)
CCc1ccccc1NC(=O)CSc1nnc(-c2ccccc2)c(-c2ccccc2)n1
CCCc1nn2c(=O)cc(COC(=O)c3ccc(NC(=O)COc4ccc(F)cc4)cc3)nc2s1
CCOc1ccccc1CNC(=O)c1ccc2c(c1)nc1n2CCC(C)C1 (stereo unspecified)
COc1ccc2c(c1)C=C(C(=O)NCc1cc(Br)ccc1OC)CO2
